FadD28 binding = inhibitors of Mycobacterium tuberculosis FadD28 bisubstrate binding. inhibition, % at 12.5 µM. 0.22% of 360,000 active. FadD28 bisubstrate probe binding, fluorescence polarization; in the data active = inhibition above about 8.5%, passing the limit was not always enough
Mtb UGM inh = inhibitors of M. tuberculosis UDP-galactopyranose mutase | inhibition, % at 10 µM | 0.06% of 320,000 active | P9WIQ1 | purified UGM, fluorescence polarization probe displacement; in the data active = inhibition above about 10%, passing the limit was not always enough
Mtb bLac sens = beta-lactam sensitization of Mtb H37Rv; M. tuberculosis H37Rv growth with meropenem, percent inhibition; inhibition, % at 25 µM; 0.27% of 330,000 active; AID 434955; call rule not given here;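 also: growth measured after seven days incubation then overnight dye step; 0% = bacteria only wells and 100% = bacteria with antibiotic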
Rv3671c protease = inhibitors of M. tuberculosis serine protease Rv3671c | AID 2606 | 0.048% of 320,000 active | inhibition, % at 5.96 µM; in the data active = inhibition above about 38%;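 also: extracellular domain of Rv3671c used as enzyme; 0% = enzyme with DMSO and 100% = no enzyme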
Target sequence (P9WHR9 whole entry, looked up, the tested form may be a part): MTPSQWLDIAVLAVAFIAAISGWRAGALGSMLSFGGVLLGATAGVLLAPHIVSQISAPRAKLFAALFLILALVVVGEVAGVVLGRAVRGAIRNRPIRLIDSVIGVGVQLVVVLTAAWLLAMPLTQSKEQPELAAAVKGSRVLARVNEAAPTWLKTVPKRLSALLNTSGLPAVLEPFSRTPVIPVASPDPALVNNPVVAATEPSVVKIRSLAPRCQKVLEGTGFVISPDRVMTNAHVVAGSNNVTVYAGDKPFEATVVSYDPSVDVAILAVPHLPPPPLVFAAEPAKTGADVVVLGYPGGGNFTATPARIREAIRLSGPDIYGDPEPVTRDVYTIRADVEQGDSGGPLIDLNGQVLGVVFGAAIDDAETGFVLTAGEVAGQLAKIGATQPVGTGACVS
Yp Topo-I inh = inhibitors of Yersinia pestis topoisomerase I; Y. pestis Topo-I cleavage product accumulation, plate reader; activity, % at 10 µM; 0.064% of 360,000 active; in the data active = activity above about 50%, passing the limit was not always enough
PfHsp40 rescue = rescue of PfHsp40-mediated yeast toxicity. 0.68% of 340,000 active. growth rescue, % at 12.5 µM. S. cerevisiae expressing PfHsp40, growth rescue, ATP luminescence. AID 504582; in the data active = growth rescue above about 28%, passing the limit was not always enough;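 also: yeast W303a lacking pdr1 and pdr3 grown in galactose medium; growth measured after three days at 30 °C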
The depositor's hits bear a star; u = inconclusive; x = no result given. This is a sample that favours compounds with a hit; in the whole collection about 0.98% have one here.

SMILES | FadD28 binding | Mtb UGM inh | Mtb bLac sens | Rv3671c protease | Yp Topo-I inh | PfHsp40 rescue
O=C(O)c1ccccc1-c1ccc(/C=c2\sc3nc4cc(Br)cnc4n3c2=O)o1 | 24* | -2 | 3 | 6 | -4 | 0
CC(C)(C)n1nc(-c2ccc(Cl)cc2)c2c(N)ncnc21 | -2 | -1 | 90 | 7 | -11 | 311*
Cc1c(C(=O)O)cccc1-c1ccc(/C=N/Nc2ccc(Br)cc2)o1 | 17* | 1 | 97 | 7 | -6 | 355*
COc1cnc(-c2ccccn2)nc1Sc1ccc(C)cc1 | -9 | -2 | 85 | -6 | 2 | 359*
COc1ccc(C(C)=O)cc1Cn1c(C)c(C(=O)NCc2ccc(C(C)C)cc2)sc1=O | -8 | x | x | x | 26 | x
COc1ccc(CNC(=O)CN(Cc2ccc(C)cc2)S(=O)(=O)c2ccc(Cl)cc2)cc1 | -3 | 1 | -10 | -20 | 52* | -2
O=C(O)c1ccc(-c2ccc(/C=N/Nc3ccc([N+](=O)[O-])cc3)o2)cc1 | 0 | -4 | 43 | 1 | -16 | 1
C[C@H](CO)N1C[C@H](C)[C@H](CN(C)C(=O)Nc2cccc(F)c2)Oc2cc(C#CC3(O)CCCC3)ccc2S1(=O)=O | -1 | x | x | x | -9 | x
OCc1ccc(-c2cncc3nccn23)cc1 | -1 | x | x | x | 10 | x
N/C(=N\OC(=O)c1ccc2ccccc2c1)c1ccncc1 | -3 | 1 | 3 | -11 | -1 | 1
O=C(Nc1cccnc1)C1Cc2c(-c3ccco3)ccnc2O1 (configuration not stated) | -1 | x | x | x | 4 | x
CCCCCCCCOC(=O)C1=C(C)Nc2nnnn2C1c1cccs1 (configuration not stated) | -4 | 1 | 1 | -13 | 28 | 76*
Cc1cc(C)cc(OCC(=O)N(C)CC(=O)Nc2ccc(Cl)c(C(F)(F)F)c2)c1 | -2 | 1 | -10 | -17 | -8 | 51*
COCc1cc(CN2CCN(C)CC2)c(O)c2ncccc12 | -1 | 0 | 6 | 6 | 6 | 1
CC(C)(C)NC(=O)C1(C)CCC(=O)N1CC(F)(F)F (configuration not stated) | -1 | x | x | x | x | x
CC(C)NC(=O)C1(C)CCN1Cc1cccc(C#N)c1 (configuration not stated) | -1 | x | x | x | 0 | x
Clc1ccc(C(Cn2ccnc2)OCc2csc3c(Cl)cccc23)c(Cl)c1 (configuration not stated) | -2 | -1 | 95 | 6 | 45 | 80*
CC/C(=N/NC(=O)c1ccccc1O)c1c(C)[nH]n(-c2ccccc2)c1=O | 4 | 1 | 22 | -1 | -7 | 399*
NC(c1ccccc1)c1csc(NC(=O)NCC2CCCCC2)n1 (configuration not stated) | -2 | x | x | x | 8 | x
CC(=O)C(C(C)=O)c1c(Cl)c(O)c(O)c2c(C(=O)c3ccccc3)coc12 | 1 | -1 | 7 | 19 | 2 | 51*
COCCn1c(SCC(=O)Nc2ccc(F)cc2)nc2c(c1=O)SCC2 | 0 | x | x | x | 6 | x
CN(C)c1ccc(-c2ccnc3c2CC(C)(C(=O)NCc2cccc(Cl)c2)O3)cc1 (configuration not stated) | 0 | x | x | x | 37 | x
Cc1ccccc1Cn1nnc(C(=O)Nc2ccc3c(c2)OCCO3)c1N | -1 | -2 | -2 | -4 | 8 | 106*
CC(=O)NC(c1cccc([N+](=O)[O-])c1)c1ccc2cccnc2c1O (configuration not stated) | -3 | 0 | 3 | x | -3 | 194*
O=C1/C(=C/c2ccc(O)c(O)c2)SC(=S)N1Nc1ccccc1 | -5 | x | x | x | -24 | 2
SMILES | FadD28 binding | Mtb UGM inh | Mtb bLac sens | Rv3671c protease | Yp Topo-I inh | PfHsp40 rescue
COc1ccc(CC(=O)Nc2nc(OCCN3CCCC3=O)cnc2-c2cccc(C(F)(F)F)c2)cc1 | -3 | x | x | x | 28 | x
COc1cc(NC(=O)Nc2nnc([C@H]3C[C@H](O)[C@@H](CO)O3)s2)cc(OC)c1 | -6 | x | x | x | -2 | x
Clc1ccccc1C(c1ccccc1)(c1ccccc1)n1ccnc1 | -6 | -1 | 73 | -12 | 46 | 173*
CC(=O)Nc1cccc(-c2ccnc3c2CC(C)(C(=O)Nc2cccc(NS(C)(=O)=O)c2)O3)c1 (configuration not stated) | -2 | x | x | x | 14 | x
O=C(/C=C/c1ccccc1)C1C(=O)c2ccccc2C1=O | 0 | 4 | 95 | -31 | -6 | 1
Oc1ccc2ccccc2c1-c1sc(Nc2ccccc2)n[n+]1-c1ccc(F)cc1 | 1 | 6 | -2 | 2 | 99* | -1
O=C(Nc1nnc([C@H]2C[C@H](O)[C@@H](CO)O2)s1)Nc1cccc(Cl)c1Cl | -6 | x | x | x | 3 | x
CC1CCN(c2ccc3c(c2)S(=O)(=O)c2ccccc2C3=O)CC1 | -1 | 2 | 3 | -1 | -4 | 199*
O=C(N/N=C/c1cc(Cl)cc([N+](=O)[O-])c1O)c1ccccc1NS(=O)(=O)c1cccs1 | 2 | 3 | 9 | 0 | -1 | 244*
COc1cc(NC(=O)N2CCc3nc(Nc4cc(Cl)cc(Cl)c4)ncc3C2)cc(OC)c1OC | -6 | x | x | x | -21 | x
COc1cc(C(c2c(C(=O)O)[nH]c3ccccc23)c2c(C(=O)O)[nH]c3ccccc23)ccc1OCc1ccccc1 | 32* | 3 | -5 | 7 | 0 | 3
Cc1cccc(C)c1OCc1cc(C(=O)N2CCC(C3CCCCC3)C2)no1 (configuration not stated) | 1 | 0 | 1 | -3 | 55* | 4
CCCNC(=O)c1ccc2c(=O)c(O)c(-c3ccc(F)cc3)[nH]c2c1 | -2 | 1 | 1 | -1 | -3 | 199*
CC1=C(C(=O)N2CCOCC2)CC(CC(=O)NCC2CCCCC2)C(=O)N1CCC1=CCCCC1 (configuration not stated) | 0 | x | x | x | 40 | x
CC1(C(=O)O)CCCN1C(=O)c1cccc2ccccc12 (configuration not stated) | -2 | x | x | x | 6 | x
O=C(OC1CCCCC1)c1ccc(NC(=O)c2ccco2)cc1 | -3 | 0 | 18 | -34 | 12 | u
CCCCCCSc1ccc(-c2nc3ccccn3c2NCCCC)cc1 | 0 | -1 | 100 | 14 | 24 | 324*
COc1ccc(-c2csc(Nc3ccccc3)n2)cc1 | -3 | 2 | 61 | 4 | -24 | 57*
Clc1ccc(CCC(Cn2ccnc2)Sc2c(Cl)cccc2Cl)cc1 (configuration not stated) | -5 | 2 | 99 | 0 | 47 | 120*
Cc1ccc(NP(=O)(Oc2ccccc2F)Oc2ccccc2F)cc1 | -5 | 0 | 17 | -8 | 49 | 19
CCN(c1ccccc1)S(=O)(=O)c1ccc(C(=O)Nc2nnc(COC)o2)cc1 | -5 | 0 | 37 | -4 | -3 | 1
Cc1oc2cc(Br)c(O)c(Br)c2c1-c1ccccc1 | 0 | 5 | 8 | -8 | 0 | 97*
Cc1cccc(C)c1N1C(=O)C2ON(c3ccccc3)C(c3ccncc3)C2C1=O (configuration not stated) | -1 | -3 | -18 | -14 | -9 | 254*
COC(=O)C[C@H]1C[C@H]2c3cc(NC(=O)Nc4ccc(F)cc4)ccc3O[C@H]2[C@@H](CO)O1 | -4 | x | x | x | 8 | x

Source: PubChem (several laboratories)
